Experimental data: PubChem BioAssay (EPA / NIEHS)
Active and inactive are the calls of the source. The calls were made as follows: active = hit-call score of the fitted dose curve at least 0.9, where 1 is the maximum; inactive = score below 0.9.

Legend:
Details in all cases: mRNA level, 48 h; actives raise or lower the signal
[1] = read-out: Glutamate-cysteine ligase catalytic (GCLC), GCLC (gene 2729); experiment: LTEA_HepaRG_GCLC: Life Technologies and Expression Analysis (LTEA) Assay for Glutamate-cysteine ligase catalytic (GCLC) using HepaRG (AID 2283498)
Procedure, shortened: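 Read-out is GCLC transcript level by Fluidigm-based TaqMan qRT-PCR, normalized to three housekeeping genes and fitted in both directions relative to 0.5% DMSO. Human HepaRG cells received chemicals for 48 h, up to 100 uM.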

[2] = read-out: growth arrest and DNA damage 45 (GADD45G), GADD45G (gene 10912); experiment: LTEA_HepaRG_GADD45G: Life Technologies and Expression Analysis (LTEA) Assay for growth arrest and DNA damage 45 (GADD45G) using HepaRG (AID 2283499)
Procedure, shortened: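 Differentiated human HepaRG cells in serum-free induction medium were exposed for 48 h to 8 half-log concentrations up to 100 uM in 0.5% DMSO, in duplicate. GADD45G mRNA was measured by TaqMan qRT-PCR, normalised to ACTB, GAPDH and POLR2A, and fitted bidirectionally against DMSO.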

[3] = read-out: Glutamate-cysteine ligase regulatory (GCLM), GCLM (gene 2730); experiment: LTEA_HepaRG_GCLM: Life Technologies and Expression Analysis (LTEA) Assay for Glutamate-cysteine ligase regulatory (GCLM) using HepaRG (AID 2283500)
Procedure, shortened: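 Differentiated HepaRG cells exposed 48 h in serum-free induction medium to eight half-log concentrations up to 100 uM (0.5% DMSO). GCLM mRNA by TaqMan qRT-PCR, normalized to ACTB, GAPDH and POLR2A; bidirectional fit versus DMSO.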

[4] = read-out: Glutathione S-transferase M3 (GSTM3), GSTM3 (gene 2947); experiment: LTEA_HepaRG_GSTM3: Life Technologies and Expression Analysis (LTEA) Assay for Glutathione S-transferase M3 (GSTM3) using HepaRG (AID 2283501)
Procedure, shortened: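 Differentiated HepaRG cells in serum-free induction medium were exposed in duplicate for 48 h to 8 half-log concentrations up to 100 uM in 0.5% DMSO. GSTM3 mRNA was measured by TaqMan qRT-PCR, normalized to ACTB/GAPDH/POLR2A, and fitted bidirectionally versus DMSO.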

[5] = read-out: Heat shock 70 kDa protein 1 (HSPA1A), gene 3303; experiment: LTEA_HepaRG_HSPA1A: Life Technologies and Expression Analysis (LTEA) Assay for Heat shock 70 kDa protein 1 (HSPA1A) using HepaRG (AID 2283502)
Procedure, shortened: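 Human HepaRG cells in serum-free induction medium were exposed in duplicate for 48 h to 8 half-log concentrations, highest 100 uM, in 0.5% DMSO. HSPA1A mRNA read by TaqMan qRT-PCR, normalized to ACTB, GAPDH, POLR2A, fitted bidirectionally against DMSO.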

[6] = read-out: 3-Hydroxy-3-Methylglutaryl-CoA Synthase 2 (HMGCS2), HMGCS2 (gene 3158); experiment: LTEA_HepaRG_HMGCS2: Life Technologies and Expression Analysis (LTEA) Assay for 3-Hydroxy-3-Methylglutaryl-CoA Synthase 2 (HMGCS2) using HepaRG (AID 2283504)
Procedure, shortened: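 Differentiated human HepaRG cells were exposed in duplicate for 48 h in serum-free induction medium to eight concentrations (top 100 uM, half-log steps, 0.5% DMSO). HMGCS2 mRNA was quantified by TaqMan qRT-PCR, normalised to ACTB, GAPDH and POLR2A, then fitted bidirectionally against DMSO.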

HGF (gene 3082) = experiment: LTEA_HepaRG_HGF: Life Technologies and Expression Analysis (LTEA) Assay for Hepatocyte Growth Facto (HGF) using HepaRG (AID 2283505)
Procedure, shortened: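 Differentiated human HepaRG cells in serum-free induction medium were exposed in duplicate for 48 h to eight concentrations (top 100 uM, half-log steps, 0.5% DMSO). HGF mRNA was quantified by qRT-PCR, normalized to ACTB, GAPDH and POLR2A.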

[7] = read-out: Insulin-like growth factor-binding protein 1 (IGFBP1), IGFBP1 (gene 3484); experiment: LTEA_HepaRG_IGFBP1: Life Technologies and Expression Analysis (LTEA) Assay for Insulin-like growth factor-binding protein 1 (IGFBP1) using HepaRG (AID 2283508)
Procedure, shortened: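 Differentiated human HepaRG cells in serum-free induction medium were exposed in duplicate for 48 h to eight concentrations, top 100 uM with half-log dilutions, in 0.5% DMSO. Transcript levels came from qRT-PCR normalised to ACTB, GAPDH and POLR2A, fitted bidirectionally against DMSO.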

[8] = read-out: Interleukin 6 (IL6), IL6 (gene 3569); experiment: LTEA_HepaRG_IL6: Life Technologies and Expression Analysis (LTEA) Assay for Interleukin 6 (IL6) using HepaRG (AID 2283509)
Procedure, shortened: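 HepaRG, ~100,000 cells/well, 48 h pre-culture; serum-free induction medium; cmpd 8-pt half-log from 100 uM, 0.5% DMSO, duplicate, 48 h. Lysis in RLT, TaqMan qRT-PCR; gain or loss vs DMSO.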

[9] = read-out: Interleukin 6 Receptor (IL6R), IL6R (gene 3570); experiment: LTEA_HepaRG_IL6R: Life Technologies and Expression Analysis (LTEA) Assay for Interleukin 6 Receptor (IL6R) using HepaRG (AID 2283510);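 as to AC50: TaqMan qRT-PCR signal normalized to ACTB GAPDH and POLR2A housekeeping genes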
Procedure, shortened: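 Differentiated HepaRG cells, plated 48 h, then exposed in duplicate for 48 h in serum-free induction medium to 8 half-log concentrations (top 100 uM, 0.5% DMSO). IL6R mRNA measured by TaqMan qRT-PCR, normalized to ACTB/GAPDH/POLR2A; bidirectional fit vs DMSO.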

[10] = read-out: Potassium channel subfamily K member 1 (KCNK1), KCNK1 (gene 3775); experiment: LTEA_HepaRG_KCNK1: Life Technologies and Expression Analysis (LTEA) Assay for Potassium channel subfamily K member 1 (KCNK1) using HepaRG (AID 2283511)
Procedure, shortened: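 Gain or loss of KCNK1 mRNA is the read-out, quantified by qRT-PCR against three housekeeping genes after 48 h chemical treatment of human HepaRG liver cells. Concentrations ran from 100 uM downward in half-log steps, vehicle 0.5% DMSO.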

[11] = read-out: Keratin 19 (KRT19), KRT19 (gene 3880); experiment: LTEA_HepaRG_KRT19: Life Technologies and Expression Analysis (LTEA) Assay for Keratin 19 (KRT19) using HepaRG (AID 2283512)
Procedure, shortened: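 Differentiated human HepaRG cells, plated 48 h, were exposed in duplicate for 48 h in serum-free induction medium to eight half-log concentrations up to 100 uM in 0.5% DMSO. KRT19 mRNA was quantified by qRT-PCR, normalized to ACTB, GAPDH and POLR2A, and fitted bidirectionally versus DMSO.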

[12] = read-out: JUN Transcription Factor, JUN (gene 3725); experiment: LTEA_HepaRG_JUN: Life Technologies and Expression Analysis (LTEA) Assay for JUN Transcription Factor using HepaRG (AID 2283513)
Procedure, shortened: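 HepaRG cells, 48 h post-plating, exposed 48 h in serum-free induction medium to 8-point half-log series (top 100 uM, 0.5% DMSO), duplicate; mRNA by qRT-PCR (TaqMan, Fluidigm), normalized to ACTB/GAPDH/POLR2A; bidirectional fit vs DMSO.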

[13] = read-out: Lipase C (LIPC), LIPC (gene 3990); experiment: LTEA_HepaRG_LIPC: Life Technologies and Expression Analysis (LTEA) Assay for Lipase C (LIPC) using HepaRG (AID 2283514)
Procedure, shortened: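 Read-out is LIPC transcript level by TaqMan qRT-PCR, normalized to three housekeeping genes, after 48 h chemical treatment of human HepaRG liver cells. Curves span eight concentrations topping at 100 uM; activity in either direction scored relative to 0.5% DMSO.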

[14] = read-out: Lipoprotein lipase (LPL), LPL (gene 4023); experiment: LTEA_HepaRG_LPL: Life Technologies and Expression Analysis (LTEA) Assay for Lipoprotein lipase (LPL) using HepaRG (AID 2283515)
Procedure, shortened: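 Read-out is LPL transcript level by qRT-PCR, normalized to three housekeeping genes and fitted bidirectionally against the DMSO control. Human HepaRG cells received chemicals for 48 h at up to 100 uM.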

[15] = read-out: MicroRNA 122 (MIR122), gene 406906; experiment: LTEA_HepaRG_MIR122: Life Technologies and Expression Analysis (LTEA) Assay for MicroRNA 122 (MIR122) using HepaRG (AID 2283516); also: the transcript read is the microRNA miR-122
Procedure, shortened: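 Differentiated human HepaRG cells in serum-free induction medium exposed 48 h to 8 half-log concentrations from 100 uM in 0.5% DMSO, duplicate. MIR122 quantified by Fluidigm TaqMan qRT-PCR, normalised to ACTB, GAPDH, POLR2A; fold change fitted bidirectionally versus DMSO.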

[16] = read-out: matrix metalloproteinase-10 (MMP10), MMP10 (gene 4319); experiment: LTEA_HepaRG_MMP10: Life Technologies and Expression Analysis (LTEA) Assay for matrix metalloproteinase-10 (MMP10) using HepaRG (AID 2283517)
Procedure, shortened: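 Gain or loss of MMP10 mRNA is fitted relative to the 0.5% DMSO vehicle. The human hepatic line HepaRG receives a 48-hour serum-free exposure, in duplicate, with a maximum concentration of 100 uM.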

[17] = read-out: Intercellular Adhesion Molecule 1 (ICAM1), ICAM1 (gene 3383); experiment: LTEA_HepaRG_ICAM1: Life Technologies and Expression Analysis (LTEA) Assay for Intercellular Adhesion Molecule 1 (ICAM1) using HepaRG (AID 2283507)
Procedure, shortened: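 Differentiated HepaRG cells in serum-free induction medium were exposed in duplicate for 48 h to eight half-log concentrations up to 100 uM in 0.5% DMSO. Transcript levels were measured by qRT-PCR normalized to ACTB, GAPDH and POLR2A; bidirectional fits relative to DMSO.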

Measured: AC50

C[C@@H]1C[C@H]2[C@@H]3CCC4=CC(=O)C=C[C@]4(C)[C@@]3(F)[C@@H](O)C[C@]2(C)[C@@]1(O)C(=O)COP(=O)(O)O
inactive: [1] | [2] | [3] | [4] | [5] | [6] | HGF (gene 3082) | [7] | [8] | [9] | [10] | [11] | [12] | [13] | [14] | [15] | [16]

CN1CCN(c2ccccc2/C=C2\SCCN(c3ccc(Cl)c(Cl)c3)C2=O)CC1
inactive: [1] | [2] | [3] | [4] | HGF (gene 3082) | [13]
active: [5] 71.9 µM | [6] 60.3 µM | [17] 98.9 µM | [7] 60.9 µM | [8] 92.2 µM | [9] 50 µM | [10] 59.5 µM | [11] 12.4 µM | [12] 75.5 µM | [14] 84.9 µM | [15] 94.1 µM | [16] 93.9 µM

OC1CCCCC1
inactive: [1] | [2] | [3] | [4] | [5] | [6] | HGF (gene 3082) | [7] | [8] | [9] | [10] | [11] | [12] | [13] | [14] | [15] | [16]

CCCOc1sc(C(=O)N2CCC(c3cc(CN)ccc3F)CC2)c(C)c1Br
inactive: [1] | [2] | [3] | [4] | [5] | [6] | HGF (gene 3082) | [7] | [8] | [9] | [10] | [11] | [12] | [13] | [14] | [15] | [16]
